Results published in PubChem BioAssay (NCI).
About 79,000 compounds went through this panel and 15% of them were active in at least one assay; those are over-represented in the sample as a whole. Unmarked numbers belong to inactive results. The source made the active and inactive calls. Cut-off read from the data, not from the text of the source: active = growth inhibition above about 70%; inactive = the rest.

Legend:
[1] = NCI Yeast Anticancer Drug Screen. Data for the wt1 strain (AID 149);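 note: 0% = growth of vehicle-treated wt1 cultures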; details: S. cerevisiae wt1 strain (SPY 50644) growth inhibition, active compounds read high
Procedure, shortened: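 Growth inhibition read against vehicle controls after compound exposure of the wt1 yeast strain.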

[2] = NCI Yeast Anticancer Drug Screen. Data for the rad50EPP+ strain (AID 151);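 note: 0% = growth of vehicle-treated control cultures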; details: S. cerevisiae rad50 mutant strain, active compounds read high
Procedure, shortened: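 Measured: growth inhibition of rad50EPP+ yeast. Reference: vehicle-treated controls. Screen uses strains with defined genetic alterations in DNA damage repair or cell cycle control.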

[3] = NCI Yeast Anticancer Drug Screen. Data for the mgt1 strain (AID 153); details: S. cerevisiae mgt1 mutant growth inhibition, active compounds read high
Procedure, shortened: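 Compounds were applied to mgt1 mutant yeast, and growth was then compared against vehicle-treated control cultures to give percent inhibition.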

[4] = NCI Yeast Anticancer Drug Screen. Data for the rad50 strain (AID 155);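 note: 0% = growth of vehicle-only cultures of the same strain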; details: S. cerevisiae rad50 strain growth inhibition, active compounds read high
Procedure, shortened: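 Readout: growth inhibition relative to vehicle-treated cultures. Compound exposure was carried out in a genetically defined yeast strain deficient in DNA damage repair.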

[5] = NCI Yeast Anticancer Drug Screen. Data for the mec2-1 strain (AID 157); details: S. cerevisiae mec2-1 strain, active compounds read high
Procedure, shortened: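 Compounds were applied to mec2-1 yeast cells. Their growth was then compared with that of vehicle-treated cultures to give growth inhibition.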

[6] = NCI Yeast Anticancer Drug Screen. Data for the sgs1 mgt1 strain (AID 161);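 note: 0% = growth of cultures given vehicle only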; details: S. cerevisiae sgs1 mgt1 strain, active compounds read high
Procedure, shortened: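 Percent growth inhibition was derived by comparing compound-exposed mutant yeast with vehicle-exposed cultures. The strain carries alterations in DNA damage repair.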

[7] = NCI Yeast Anticancer Drug Screen. Data for the CLN2oe strain (AID 163);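 note: 0% = growth of vehicle-only control cultures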; details: S. cerevisiae CLN2oe strain, active compounds read high
Procedure, shortened: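 Cells of an engineered yeast line with disturbed cell-cycle regulation are treated with compound. Inhibition of growth is then calculated relative to the vehicle-treated reference.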

[8] = NCI Yeast Anticancer Drug Screen. Data for the cln2 rad14 strain (AID 165);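 note: 0% = growth equal to vehicle treated cultures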; details: S. cerevisiae cln2 rad14 strain, active compounds read high
Procedure, shortened: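 Strain: cln2 rad14 yeast, altered in cell cycle control and DNA damage repair. Read-out: growth inhibition vs vehicle.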

[9] = NCI Yeast Anticancer Drug Screen. Data for the bub3 strain (AID 167); details: S. cerevisiae bub3 mutant strain, active compounds read high
Procedure, shortened: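 Readout: yeast growth inhibition, expressed relative to vehicle-only wells. The test organism is a mutant strain from a panel with lesions in DNA repair or checkpoint genes.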

[10] = NCI Yeast Anticancer Drug Screen. Data for the wt2 strain (AID 169);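 note: 0% = growth of vehicle-treated yeast cultures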; details: S. cerevisiae wt2 strain growth inhibition, active compounds read high
Procedure, shortened: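 Growth of compound-treated yeast is measured and expressed as inhibition relative to vehicle-only controls.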

[11] = NCI Yeast Anticancer Drug Screen. Data for the mlh1 strain (AID 171);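 note: 0% = growth of vehicle-treated control cultures of the same strain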; details: S. cerevisiae mlh1 strain growth inhibition, active compounds read high
Procedure, shortened: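 Test agents were incubated with yeast bearing a defined DNA damage repair or cell cycle control alteration; values are growth inhibition normalised to vehicle-treated cultures.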

[12] = NCI Yeast Anticancer Drug Screen. Data for the sgs1 strain (AID 173);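 note: 0% = growth of vehicle-only control cultures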; details: S. cerevisiae sgs1 mutant, active compounds read high
Procedure, shortened: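 Strain with an altered DNA repair or cell cycle pathway exposed to compound. Growth then measured. Value = inhibition versus vehicle control.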

[13] = NCI Yeast Anticancer Drug Screen. Data for the mlh1 rad18 strain (AID 175); details: S. cerevisiae mlh1 rad18 strain growth inhibition, active compounds read high
Procedure, shortened: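 A repair-deficient yeast strain is exposed to test compound, and growth is scored relative to vehicle-treated controls.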

[14] = NCI Yeast Anticancer Drug Screen. Data for the rad18 strain (AID 177); details: S. cerevisiae rad18 mutant growth inhibition, active compounds read high
Procedure, shortened: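 DNA-repair-defective yeast; compound treatment; growth inhibition scored against vehicle.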

[15] = at 5.0 µM (retest, dose inferred, filed as 0.5)
[16] = at 50.0 µM (retest, dose inferred, filed as 5.0)

SMILES: Cc1cc(O)c2c(c1O)C(=O)C13C(=C2O)C(=O)C2C(O)C1C1C(O)C3C(=O)C3=C(O)c4c(O)cc(C)c(O)c4C(=O)C321 (stereo not drawn)
- growth inhibition ([1]; at 1.2 µM): -7%
- growth inhibition ([1]; at 3.7 µM): 2%
- growth inhibition ([1]; at 11.0 µM): 38%
- growth inhibition ([1]; at 33.0 µM): 80% (active)
- growth inhibition ([1]; at 100.0 µM): 85% (active)
- growth inhibition ([2]; at 1.2 µM): 4%
- growth inhibition ([2]; at 3.7 µM): 3%
- growth inhibition ([2]; at 11.0 µM): -4%
- growth inhibition ([2]; at 33.0 µM): 1%
- growth inhibition ([2]; at 100.0 µM): -38%
- growth inhibition ([3]; at 1.2 µM): 5%
- growth inhibition ([3]; at 3.7 µM): 26%
- growth inhibition ([3]; at 11.0 µM): 61%
- growth inhibition ([3]; at 33.0 µM): 86% (active)
- growth inhibition ([3]; at 100.0 µM): 82% (active)
- growth inhibition ([4]; at 1.2 µM): 29%
- growth inhibition ([4]; at 3.7 µM): 37%
- growth inhibition [4, 15]: 12%
- growth inhibition ([4]; at 11.0 µM): 51%
- growth inhibition ([4]; at 33.0 µM): 79% (active)
- growth inhibition [4, 16]: 84% (active)
- growth inhibition ([4]; at 50.0 µM): 77.3% (active)
- growth inhibition ([4]; at 100.0 µM): 80% (active)
- growth inhibition ([5]; at 1.2 µM): 19%
- growth inhibition ([5]; at 3.7 µM): 34%
- growth inhibition [5, 15]: 75% (active)
- growth inhibition ([5]; at 11.0 µM): 76% (active)
- growth inhibition ([5]; at 33.0 µM): 86% (active)
- growth inhibition [5, 16]: 93% (active)
- growth inhibition ([5]; at 50.0 µM): 85.3% (active)
- growth inhibition ([5]; at 100.0 µM): 83% (active)
- growth inhibition [6, 15]: 37%
- growth inhibition [6, 16]: 86% (active)
- growth inhibition ([6]; at 50.0 µM): 79.2% (active)
- growth inhibition ([7]; at 1.2 µM): 18%
- growth inhibition ([7]; at 3.7 µM): 17%
- growth inhibition ([7]; at 11.0 µM): 84% (active)
- growth inhibition ([7]; at 33.0 µM): 91% (active)
- growth inhibition ([7]; at 100.0 µM): 83% (active)
- growth inhibition [8, 15]: 28%
- growth inhibition [8, 16]: 91% (active)
- growth inhibition ([8]; at 50.0 µM): 29.8%
- growth inhibition ([9]; at 1.2 µM): -5%
- growth inhibition ([9]; at 3.7 µM): 4%
- growth inhibition [9, 15]: 59%
- growth inhibition ([9]; at 11.0 µM): 27%
- growth inhibition ([9]; at 33.0 µM): 82% (active)
- growth inhibition [9, 16]: 87% (active)
- growth inhibition ([9]; at 50.0 µM): 77% (active)
- growth inhibition ([9]; at 100.0 µM): 84% (active)
- growth inhibition ([10]; at 1.2 µM): 12%
- growth inhibition ([10]; at 3.7 µM): 26%
- growth inhibition ([10]; at 11.0 µM): 52%
- growth inhibition ([10]; at 33.0 µM): 87% (active)
- growth inhibition ([10]; at 100.0 µM): 85% (active)
- growth inhibition ([11]; at 1.2 µM): 18%
- growth inhibition ([11]; at 3.7 µM): 15%
- growth inhibition ([11]; at 11.0 µM): 43%
- growth inhibition ([11]; at 33.0 µM): 79% (active)
- growth inhibition ([11]; at 100.0 µM): 83% (active)
- growth inhibition ([12]; at 1.2 µM): 29%
- growth inhibition ([12]; at 3.7 µM): 31%
- growth inhibition ([12]; at 11.0 µM): 54%
- growth inhibition ([12]; at 33.0 µM): 80% (active)
- growth inhibition ([12]; at 100.0 µM): 80% (active)
- growth inhibition [13, 15]: 58%
- growth inhibition [13, 16]: 86% (active)
- growth inhibition ([13]; at 50.0 µM): 63.4%
- growth inhibition ([14]; at 1.2 µM): -3%
- growth inhibition ([14]; at 3.7 µM): -4%
- growth inhibition ([14]; at 11.0 µM): 15%
- growth inhibition ([14]; at 33.0 µM): 73% (active)
- growth inhibition ([14]; at 100.0 µM): 84% (active)
